Screening results (PubChem BioAssay)
MCL1-BIM inh = disrupts human MCL1 binding to BIM-BH3 peptide | 0.68% of 320,000 active | AID 2057 | inhibition, % at 10.9 µM | GST-MCL1 / FITC-Bim-BH3 fluorescence polarization;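 active = inhibition above the mean inhibition of all tested compounds plus 3 SD, set per campaign, cut at about 40% in these data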;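 also: 0% = DMSO wells and 100% = unlabeled Bim-BH3 peptide control; higher means more loss of mP so more displacement of Bim peptide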
Mcl1-Bid inh = disrupts binding of human Mcl-1 to Bid peptide; Q07820; AID 1021; 0.97% of 220,000 active; TR-FRET Mcl-1/Bid-Dy647 peptide binding, 1536-well; inhibition, % at 21.7 µM;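 active = compounds that cut the binding signal by more than half at the single screening dose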;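 also: His-tagged Mcl-1 with europium anti-His antibody binding Bid BH3 peptide; 0% = Mcl-1 plus peptide wells and 100% = peptide-only wells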
GLD-1 RNA inh = GLD-1-TGE RNA interaction inhibition (C. elegans); Q17339; purified GLD-1 + fluorescein TGE RNA, fluorescence polarization; inhibition, % at 5.96 µM; 0.44% of 320,000 active; AID 2280;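 active = percent inhibition above a per-plate cutoff, the plate mean of test compounds plus 3 SD, cut at about 30% in these data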;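 also: 0% = DMSO wells with GLD-1 and probe and 100% = wells lacking GLD-1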
Target sequence (Q17339 whole entry, looked up): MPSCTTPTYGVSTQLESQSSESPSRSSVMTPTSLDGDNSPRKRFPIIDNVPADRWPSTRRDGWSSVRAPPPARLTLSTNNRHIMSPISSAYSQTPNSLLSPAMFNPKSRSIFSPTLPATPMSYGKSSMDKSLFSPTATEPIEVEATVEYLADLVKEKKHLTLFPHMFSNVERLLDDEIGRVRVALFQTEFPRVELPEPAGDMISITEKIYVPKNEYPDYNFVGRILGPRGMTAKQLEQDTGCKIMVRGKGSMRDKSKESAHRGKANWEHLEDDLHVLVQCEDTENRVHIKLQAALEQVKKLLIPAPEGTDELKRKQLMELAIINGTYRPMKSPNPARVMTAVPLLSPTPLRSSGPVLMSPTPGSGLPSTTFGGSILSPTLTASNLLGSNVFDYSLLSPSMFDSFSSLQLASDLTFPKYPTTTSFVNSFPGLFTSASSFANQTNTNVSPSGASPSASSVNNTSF
Mcl1-Noxa inh = Mcl-1/Noxa interaction inhibition. Q07820. TR-FRET Mcl-1/Noxa peptide binding, 2 h. inhibition, % at 21.7 µM. 1.5% of 220,000 active;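 active = compounds that cut the protein-peptide binding signal by more than 50% relative to plate controls in a single-dose test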;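 also: His-tagged Mcl-1 with rhodamine Noxa BH3 peptide and terbium anti-His antibody; 0% = Mcl-1 plus Noxa peptide wells and 100% = peptide-only wells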
Mcl-1 Bim block = human Bim-Mcl-1 interaction inhibition; 0.1% of 190,000 active; Bead-based flow cytometry, Bim peptide-Mcl-1 binding; Q07820; AID 1009; inhibition, % at 10 µM; in the data active = inhibition above about 40%;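 also: 0% = no compound tracer wells and 100% = peptide blocker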
Bcl-xL primary = inhibitors of human Bcl-xL; Q07817; GST-Bcl-xL / FITC-Bim BH3 peptide fluorescence polarization; 0.7% of 320,000 active; inhibition, % at 10.9 µM;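 active = inhibition above the mean of all tested compounds plus 3 SD, cutoff set per campaign, cut at about 30% in these data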;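 also: 0% = DMSO wells and 100% = unlabeled Bim-BH3 peptide competitor; inhibitors lower millipolarization by displacing the labeled peptide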
Target sequence (Q07817 whole entry, looked up): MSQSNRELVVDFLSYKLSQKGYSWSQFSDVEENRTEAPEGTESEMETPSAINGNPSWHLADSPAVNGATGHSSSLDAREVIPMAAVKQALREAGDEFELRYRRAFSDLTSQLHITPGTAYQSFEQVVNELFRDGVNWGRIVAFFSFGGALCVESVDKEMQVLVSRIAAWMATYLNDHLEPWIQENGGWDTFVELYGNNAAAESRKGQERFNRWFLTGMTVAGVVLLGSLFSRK
BCLXL inh confirm = Bcl-xL (human) inhibition, MCL1 counter-screen confirmation; GST-Bcl-xL / FITC-Bim BH3 peptide FP binding; shares compounds with MCL1-BIM inh; inhibition, % at 10.9 µM; 54% of 1,700 active; AID 2166;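 active = inhibition above a cutoff equal to the mean inhibition of all tested compounds plus 3 SD, cut at about 30% in these data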;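 also: 0% = DMSO wells and 100% = unlabeled Bim BH3 control peptide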
MCL1 BIM confirm = confirmation of human MCL1 and BIM-BH3 interaction inhibitors; inhibition, % at 10.9 µM; 61% of 1,700 active; AID 2168; GST-MCL1 / FITC-Bim-BH3 fluorescence polarization; shares compounds with MCL1-BIM inh;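 active = inhibition above the average of all tested compounds plus 3 SD, cut at about 40% in these data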;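 also: 0% = DMSO wells and 100% = unlabeled Bim-BH3 control peptide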
Numbers without * were called inactive; / = no result given; + = active, no number. Hits are enriched below; roughly 2.3% of the tested compounds scored in any of these assays.

SMILES	MCL1-BIM inh	Mcl1-Bid inh	GLD-1 RNA inh	Mcl1-Noxa inh	Mcl-1 Bim block	Bcl-xL primary	BCLXL inh confirm	MCL1 BIM confirm
Cc1ccc(C)c(C(C)NC(=O)CC#N)c1 (centres undefined)	41.8*	-36.0	2.4	4.2	2.0	2.5	-0.3	-0.6
CC(C)(C)Cn1c(=O)[nH]c(=O)c2cc([N+](=O)[O-])cnc21	4.1	15.8	2.1	25.1	0.0	7.2	/	/
O=C(NCc1ccccc1)c1ccc2nc(-c3ccco3)c(-c3ccco3)nc2c1	81.2*	11.8	15.1	101.7*	4.0	46.1*	42.5*	69.4*
C=CCN1C=CC(=O)CC1	131.3*	-95.1	87.3*	-8.3	/	164.1*	5.2	-2.2
C=CCn1c(CSc2ccccc2[N+](=O)[O-])n[nH]c1=S	45.5*	/	-0.1	/	/	17.9	28.0	46.2*
COc1ccc(NC(=O)CN2C(=O)NC(C)(C3CC3)C2=O)cc1S(=O)(=O)N1CCCCC1 (centres undefined)	-6.3	/	0.8	/	/	-1.9	/	/
O=C(O)[C@@H]1[C@H]2C[C@H]3c4[nH]c5ccccc5c4CCN3C[C@@H]2CC[C@@H]1O	18.2	/	10.4	/	/	15.5	/	/
CSc1ccc(/C=C(/NC(=O)c2ccco2)C(=O)N2CCCCC2)cc1	-5.3	/	7.1	/	/	1.9	/	/
Cc1ccc(C)n1-c1cccc(C(=O)Nc2ccccc2)c1	-11.2	-37.7	-4.5	15.5	/	-7.8	/	/
COc1ccc(Br)cc1-c1noc(-c2ccncc2)n1	66.1*	-30.0	-1.0	-9.8	-1.0	1.9	7.0	-0.6
Cc1cc(NS(=O)(=O)c2ccc(NC(=O)COc3ccc(Br)cc3)cc2)nc(C)n1	-2.5	/	14.3	/	/	7.5	/	/
CNC(=O)c1ccsc1NC(=O)C1CCN(S(=O)(=O)c2cccs2)CC1	-0.9	/	-0.9	/	/	0.3	/	/
O=C(COC(=O)C12CC3CC(CC(O)(C3)C1)C2)Nc1ccc(Cl)c(S(=O)(=O)N2CCOCC2)c1	/	/	8.2	/	/	/	/	/
CC(=O)c1ccc(NC(=O)c2ccc3nc(-c4ccco4)c(-c4ccco4)nc3c2)cc1	80.2*	97.1*	12.5	100.5*	10.0	39.3*	36.0*	80.7*
CCOC(=O)c1ccc(NC(=O)COC(=O)c2cccc(Oc3ccccc3)c2)cc1	-0.2	6.3	7.9	2.6	-5.0	2.5	/	/
O=C1C(=Cc2cccn2-c2ccc(O)cc2)C(=O)c2ccccc21	199.4*	69.5*	60.8*	1.3	1.0	169.1*	151.8*	190.3*
CC(=O)C[C@H]1c2ccccc2S(=O)(=O)N1c1ccccc1	3.4	/	0.9	/	/	5.0	/	/
CCN1CCN(CCOc2cccc(Oc3ccccc3)c2)CC1	-0.3	34.9	2.0	13.1	-1.0	3.8	/	/
O=C(O)C(c1ccccc1)N1C(=O)/C(=C\c2ccc(O)c(O)c2)SC1=S (centres undefined)	69.8*	/	-72.1	/	/	16.5	63.3*	88.4*
COCCN(C(=O)COC(=O)c1cc2c(s1)CCC2)c1c(N)n(Cc2ccccc2)c(=O)[nH]c1=O	90.8*	/	2.9	/	/	31.9*	39.8*	88.4*
COc1ccccc1C1C=C(c2ccc(Cl)cc2)Nc2nc(NS(C)(=O)=O)nn21 (centres undefined)	71.0*	-13.8	70.6*	-7.0	-1.0	66.3*	45.9*	59.2*
COCCCNc1ncnc2c1sc1nc(-c3ccco3)c3c(c12)CC(C)(C)OC3	1.4	-6.1	-2.0	32.5	/	3.5	/	/
CCOc1ccc(C2C3=C(CCCC3=O)Nc3ccc4ncccc4c32)cc1 (centres undefined)	2.5	-67.1	6.8	-2.9	/	0.8	/	/
Cc1ccc(C=C2C(Cl)=C(Cl)C(Cl)=C2Cl)cc1	68.7*	-0.8	-3.9	52.8*	/	28.3	23.3	30.2
O=C(O)C1CCCC2CN3CCc4c([nH]c5ccccc45)C3C(O)C21 (centres undefined)	104.0*	/	34.8*	/	/	86.4*	29.4	31.2
SMILES	MCL1-BIM inh	Mcl1-Bid inh	GLD-1 RNA inh	Mcl1-Noxa inh	Mcl-1 Bim block	Bcl-xL primary	BCLXL inh confirm	MCL1 BIM confirm
COc1ccc(C2C=C(c3ccc(Br)cc3)Nc3nc(N4C(=O)CCC4=O)nn32)cc1 (centres undefined)	135.0*	-72.2	101.6*	-0.1	-4.0	123.0*	83.6*	100.3*
CCn1nc(-c2ccccc2)c2nc3ccccc3nc21	100.7*	-10.2	15.3	6.7	-2.0	88.3*	137.4*	139.6*
OCC[C@H]1C[C@@H](O)[C@H](O)[C@]2(OCc3ccccc32)O1	2.6	/	7.3	/	/	0.0	/	/
COC(=O)CSc1nnc(CNc2nc(-c3ccccc3)cs2)n1C	0.4	-16.9	-2.9	-11.9	-1.0	2.1	/	/
S=C(Nc1ccc(N2CCOCC2)cc1)Nc1ccc2nc(-c3ccco3)c(-c3ccco3)nc2c1	+	-10.1	129.4*	81.4*	-5.0	187.9*	117.6*	149.9*
CCN1CC=C2C(C#N)=C(N)C(C#N)(C#N)[C@H](c3cccc(OC)c3OC)[C@H]2C1	150.6*	/	113.5*	/	2.0	136.1*	51.7*	65.0*
CCOC(=O)C[C@H]1c2ccc(C(F)(F)F)cc2S(=O)(=O)N1c1cccc(OC)c1	41.0*	/	0.0	/	/	7.3	-5.4	42.8*
COc1ccc(N=Nc2nc3cc(Br)c(Br)cc3n2C)c(OC)c1	+	-26.3	197.8*	-13.0	-9.0	+	176.3*	+
O=[N+]([O-])c1ccc2c(c1)nc(CO)n2Cc1ccccc1	-1.9	/	-5.7	/	/	0.8	/	/
COc1ccc(-c2onc3ccc(Br)cc23)cc1	131.8*	-19.5	97.1*	9.5	-1.0	112.6*	111.3*	133.9*
Cc1nn(-c2ccc(F)cc2)c(Cl)c1/C=C/C(=O)OCC(=O)Nc1c(F)c(F)c(F)c(F)c1F	1.4	4.1	1.9	-8.7	-3.0	1.6	/	/
CCOC(=O)c1cnc(-n2[nH]c(C)cc2=O)[nH]c1=O	74.0*	-164.3	-4.4	-9.4	1.0	0.9	5.0	81.1*
Cc1ccc(OCC(=O)NNC(=O)c2ccco2)c(C)c1	1.7	/	4.6	/	/	6.4	/	/
Cc1ccccc1C1C(C#N)=C2N=C(N)c3c(sc4c3CCCCC4)N2C2=C1C(=O)CC(C)(C)C2 (centres undefined)	53.7*	-146.7	48.2*	-124.6	2.0	54.6*	38.8*	51.0*
CCCCn1c(N)c(NCc2ccccc2OC)c(=O)[nH]c1=O	16.6	-81.7	21.0	-7.3	2.0	14.9	/	/
Cc1ccc(N(C(=O)CNC(=O)c2ccco2)C(C(=O)NC2CCCCC2)c2cccnc2)cc1F (centres undefined)	5.6	/	-2.1	/	/	4.0	/	/
